In the library only some 2.9% were active in any assay of this set; here they are far more common.
DRD3 agonist – agonists of human D3 dopamine receptor; max activation, %; 410,000 compounds, 0.58% hits; AID 652048; D3R DiscoveRx beta-arrestin cells, luminescence, 90 min; in the data active = max activation above about 30%; also: 0% is about no effect
Target sequence (P35462 whole entry, looked up): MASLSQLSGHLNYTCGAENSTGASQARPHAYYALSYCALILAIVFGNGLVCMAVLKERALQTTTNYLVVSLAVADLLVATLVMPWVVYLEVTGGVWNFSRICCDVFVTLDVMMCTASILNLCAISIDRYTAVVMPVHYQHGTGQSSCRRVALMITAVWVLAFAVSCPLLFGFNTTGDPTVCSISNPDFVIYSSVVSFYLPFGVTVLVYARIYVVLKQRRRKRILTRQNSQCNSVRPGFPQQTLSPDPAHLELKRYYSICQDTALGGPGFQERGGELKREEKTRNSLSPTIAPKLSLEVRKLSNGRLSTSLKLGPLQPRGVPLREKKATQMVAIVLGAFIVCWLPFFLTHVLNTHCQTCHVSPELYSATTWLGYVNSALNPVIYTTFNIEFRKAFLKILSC
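Cells at 1500/well, incubated overnight, then treated with pinned compounds (dopamine as control) for 90 min at 37 degrees C. DiscoveRx reagent added for 30 - 60 minutes at room temperature; luminescence read.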
TRPML1 blocker – human mucolipin-1 channel inhibition | TRPML1-inducible cells, Ca2+ dye fluorescence, FDSS; stronger effect = lower value; inhibition of EC80 agonist-evoked calcium signal | 390,000 compounds, 0.02% hits | AID 624415 | Q9GZU1 | activity change, negative = inhibition, % (concentration not given with the values); in the data active = activity change below about -50%; inconclusive = between about -30% and that limit;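 also: stimulus is agonist 54-4 at its EC80 concentration; % is scaled to controls: 0 for no effect and ±100 for the full control effect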
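TRPML1-DL cells, Tet-induced overnight (~16 h, 37 °C) at 1,500 cells/well, were loaded with Ca8 no-wash dye plus quencher for 45-90 min at room temperature. Compounds were pinned during FDSS kinetic reading; agonist 54-4 at EC80 (4 uM final) then added.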
D3 antag – D3 dopamine receptor (human) antagonism; max response, negative = inhibition, %; AID 652054; 360,000 compounds, 2.5% hits; P35462; D3R cells, DiscoveRx beta-arrestin luminescence, antagonist mode; stronger effect = lower value; in the data active = max response below about -50%; inconclusive = no clear call, values can overlap the other calls; also: % is scaled to controls: 0 for no effect and ±100 for the full control effect
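Cells plated overnight at 1500 cells/well, then exposed to library compounds with dopamine controls for 90 minutes at 37 degrees C. DiscoveRx reagent added for 30–60 minutes at room temperature; luminescence read, quantitative HTS format.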
TRPML1 agonist – human mucolipin-1 channel agonism. 410,000 compounds, 0.12% hits. TRPML1-expressing cells, Ca2+ dye fluorescence, FDSS. Q9GZU1. activation, % (no concentration beside the values); in the data active = activation above about 50%; inconclusive = mostly about 30% to 49%; also: 0% is about no effect
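Cells: TRPML1-DL, 1X Tet inducer, ~16 h at 37 degrees C/5% CO2. Dye: ABD Ca8 no-wash + quencher, 45-90 min RT. Read: 10 s baseline, compound add, 110 s agonist phase; 54-4 EC80 (4uM final), 110 s antagonist phase.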
* hit, by the source's call; ? = inconclusive; / = not tested or not shown.

SMILES | DRD3 agonist | TRPML1 blocker | D3 antag | TRPML1 agonist
Cc1cc(C)cc(NC(=O)c2ccc(Cn3nc(C)c(Cl)c3C)o2)c1 | -2.1 | 15.3 | 65.5 | 1.2
COc1cc(N)c(NC(=O)/C=C/c2nc3cc(OC)c(OC)cc3[nH]2)cc1OC | / | / | / | -0.4
O=C(CSc1ccc(-c2cccs2)nn1)Nc1cccc(F)c1 | -10.1 | -5.4 | / | 0.9
Cc1ccc(NC(=O)CN2CCN(C(=O)c3ccco3)CC2)cc1S(=O)(=O)N(C)C | 50.5* | -4.4 | 22.7 | 0.5
Cc1nc2ccc(NS(=O)(=O)c3cccc([N+](=O)[O-])c3)cc2s1 | 35.9* | -15.3 | 19.9 | -1.1
Cc1ccc(OCCCOc2cccc3cccnc23)cc1C | 8.1 | 16.0 | 6.8 | 0.0
COc1ccc(C(=O)NC2CCCc3ccccc32)cc1OC1CCN(C(C)=O)CC1 (configuration not stated) | -3.7 | -54.2* | 0.4 | 0.1
CNCCC=C1c2ccccc2C=Cc2ccccc21 | -81.4 | 15.4 | -77.2* | 0.0
CC(C)(C)OC(=O)N1CCN(c2nc(-c3cccs3)nc3ccccc23)CC1 | / | / | / | -0.6
CCOC(=O)c1cc(-c2ccccc2)nn1CCC#N | -1.8 | 12.5 | 5.7 | 0.8
CSc1ccc(/C=C2\C=C(C(O)c3ccc(SC)cc3)c3ccccc32)cc1 (configuration not stated) | / | / | / | 0.3
CCOc1ccc(NC(=O)CNC(=O)c2ccc(OC)c(OC)c2)cc1 | -11.3 | 13.1 | -54.0* | -0.1
O=S(=O)(Nc1nc2ccccc2nc1NCc1ccco1)c1ccc(Cl)cc1 | 6.5 | 5.3 | -29.3 | -0.1
CS(=O)(=O)c1ccc2nc(NC(=O)c3ccccc3Br)sc2c1 | -3.3 | 4.1 | -56.3* | 0.1
CCCN1CCC(=O)N([C@H](COc2ccccc2)c2ccccc2)CC1 | -74.5 | -6.4 | -103.6* | -0.4
CCO/C(=C/c1sc2ccc(OC)cc2[n+]1CCCS(=O)(=O)[O-])CC | -0.5 | -0.9 | -73.0* | -0.4
CC(C)(C)c1nnc(N/N=C/c2ccccc2)n(N)c1=O | 3.2 | 8.0 | 11.3 | 1.2
CC(CCC(C)[n+]1cccc(C#N)c1)[n+]1cccc(C#N)c1 (configuration not stated) | / | / | / | 0.0
CC1=C(C(=O)OC2CCCC2)C(c2cccc(Cl)c2Cl)CC(=O)N1 (configuration not stated) | 3.9 | -5.7 | / | -1.2
O=C(Cc1ccccc1)Nc1ccc(N2CCN(Cc3ccccc3F)CC2)cc1 | -2.7 | 4.4 | -51.5* | -0.8
COc1ccc(CNc2nc3ccccc3n2C(C)C)cc1 | -9.1 | -1.5 | -19.6 | 0.2
CCc1ccc(CNC(=O)c2cnc3sc(N(CC)CC)nn3c2=O)cc1 | -8.8 | -2.4 | / | -0.2
CCS(=O)(=O)c1nc(S(=O)(=O)c2ccc(C)cc2)c(NCCCN2CCOCC2)s1 | -1.1 | -2.6 | -6.1 | -0.8
Cc1ccc(NC(=O)CCSc2nc(-c3ccc4c(c3)OCO4)cc(C(F)(F)F)n2)c(C)c1 | 56.5* | -1.6 | / | 1.5
CC(C(=O)NC(C)(C)C)N(C(=O)CS(=O)CC(=O)Nc1ccc(F)cc1)C1CCCC1 (configuration not stated) | 36.8* | 33.6 | 10.6 | 1.1
SMILES | DRD3 agonist | TRPML1 blocker | D3 antag | TRPML1 agonist
O=C(CCN1CCOCC1)Nc1ccc(F)cc1 | 2.3 | 2.3 | 10.1 | 3.6
COc1ccc(OC)c(CNC(=O)C2CCN(c3nc4ccccc4nc3C(F)(F)F)CC2)c1 | -6.4 | -4.4 | / | -0.6
Cc1cc(C)c2c(c1)-c1c(ssc1=S)C(C)(C)N2C(=O)CN1C(=O)c2ccccc2C1=O | -12.9 | ? | 0.0 | 66.9*
Cc1ccc(Cn2c(=O)c3ccccc3n3c(-c4ccccc4)nnc23)cc1 | 5.8 | 4.3 | / | -1.1
CC1=CC(=O)C(Sc2ccc(C)cc2)=CC1=O | -12.5 | 17.6 | -91.7* | 1.3
Cc1ccc(SCc2cn3c(C)csc3n2)cc1 | -23.9 | -11.0 | -52.9* | 0.5
O=C1C2CC=CCC2C(=O)N1Cc1ccccc1 (configuration not stated) | 5.6 | 6.0 | -5.2 | -0.2
Cc1ccc(-c2nc3ccccc3o2)cc1NC(=O)c1cccc2c(Cl)cccc12 | -1.2 | 19.1 | / | -0.4
COc1ccc(S(=O)(=O)N2CCCC2CNC(=O)C(=O)NC2CCCC2)cc1 (configuration not stated) | 0.8 | 7.9 | 29.6 | -1.3
C/C(CC(=O)Nc1cccnc1)=N\NC(=O)c1ccc([N+](=O)[O-])c(Cl)c1 | 4.3 | -16.3 | 0.4 | -0.2
O=C(NNC1=Nc2ccccc2SC1)c1ccc(Cl)cc1 | -20.1 | -5.7 | -72.8* | 1.2
CC(C)(C)c1nc(S(=O)(=O)c2ccc(Cl)cc2)c(N2CCOCC2)o1 | -7.9 | 14.7 | -28.4 | 0.0
COc1ccc(-c2cc(C(=O)Nc3nc4c(C)cccc4s3)c3ccccc3n2)cc1OC | 32.7* | -6.2 | 26.4 | 0.6
CCOc1ccc(OCCOCCN2CCOCC2)cc1 | -2.3 | 2.1 | ? | -0.2
CC(=O)Nc1c(F)c(F)c(F)c(F)c1F | 0.0 | 39.7 | ? | -0.1
COc1cccc(/C=C/C(=O)c2c(O)cc(C)oc2=O)c1O | 0.6 | -3.3 | -74.2* | 3.1
Cc1[nH]c2c(Cl)cccc2c(=O)c1CN1CCCCCC1 | -14.5 | / | -89.8* | /
COCCNCCCOc1ccc(C)cc1Br | -1.1 | -8.3 | -51.3* | 0.2
Cc1cccnc1N(C(=O)Nc1ccccc1)C1=NCC(C)(C)S1 | 0.2 | 6.7 | -17.2 | -0.5
CC1(CCC(=O)N2CCCC(N3CCN(c4cccc(C(F)(F)F)c4)CC3)C2)CC1 (configuration not stated) | -14.1 | 35.3 | -66.2* | 1.1
Nc1cccc(/C=C2\C=Cc3ccccc32)c1 | / | / | / | -0.3
Cc1ccc(CCNC(=O)c2cn(C)c3ccc(S(=O)(=O)N4CCC(C)CC4)cc3c2=O)cc1 | -6.6 | 8.0 | / | -0.4
CC(=O)/C(=N\Nc1cccc(Cl)c1)Sc1nnc(-c2ccccc2)n1-c1ccccc1 | -19.9 | 3.5 | -54.1* | 0.6
N#Cc1ccc(NC(=O)CN2CCN(c3ccccn3)CC2)cc1 | 48.7* | / | 11.6 | /
O=C(CSc1nnc(Nc2ccccc2F)s1)NCc1ccco1 | -13.9 | 54.2 | -58.9* | -0.1
Cc1ccc(S(=O)(=O)Nc2cccc3cccnc23)c([N+](=O)[O-])c1 | -11.1 | 27.8 | -56.3* | 1.6
Cc1ccc(N(CC(O)CN2CCCCC2)S(=O)(=O)c2ccccc2)cc1 (configuration not stated) | -19.1 | 31.6 | -77.1* | 0.2
COc1ccc(O)c(CN2CCN(C/C=C/c3ccccc3)CC2)c1 | -24.2 | 24.9 | -76.3* | 2.6
COc1ccc(C2CC(c3ccc(Br)cc3)=NN2C(=O)CCC(=O)O)cc1OC (configuration not stated) | 3.9 | 4.7 | -23.6 | -0.4
